High-throughput results deposited in PubChem BioAssay by National Center for Advancing Translational Sciences (NCATS).
Only some compounds are listed: those with a hit (about 1.4% of all), similar ones and a draw of the others.
BRCA1 expr act: activators of BRCA1 expression; MCF7-BRCA1-FFLuc reporter, luminescence, 48 h; response scale: scaled: vehicle 0%, 10 µM genistein 100%; Potency, µM (titrated, usually from 46.1 µM), usual class: activators; 1.1% of 380,000 active; further: nearly all actives have a fitted effect of over 80% in size
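Compounds are tested at multiple concentrations on MCF7 BRCA1-luciferase reporter cells seeded at 2000 per well; after 48 h, a single luminescence end-point is taken and curves fitted to the normalized data.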
Nrf2 activator: Nrf2 pathway activation. AID 624171. AREc32 ARE-luciferase reporter (MCF7-derived line), luminescence, 24 h. 0.31% of 410,000 active. Potency, µM (titrated, usually from 46.1 µM), usual class: activators; further: nearly all actives have a fitted effect of over 65% in size
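Luciferase luminescence (Steady-Glo, 30 min at room temperature) served as the read-out of ARE activation in AREc32 cells treated with compounds for 24 hr at 37 deg C.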
a7 integrin act: activates integrin-mediated alleviation for muscular dystrophy | 0.064% of 350,000 active | alpha7betagal myoblasts, beta-gal FDG fluorescence, 48 h | Potency, µM (doses to about 38.3 µM), hits mostly activators; further: nearly all actives have a fitted effect of over 60% in size
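Alpha7betagal+/- myoblasts (passage 13) were plated 16-24 hr, then exposed to compounds (1:260 dilution of DMSO stock) for 48 hours at 37C. After MPER lysis, β-galactosidase reporter activity was read as FDG fluorescence (ex 480/em 540) after 30 minutes.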
N370S GC: inhibits or activates N370S mutant glucocerebrosidase; 0.092% of 330,000 active; N370S GC spleen homogenate, 4MU-glucoside fluorescence; Potency, µM (top dose mostly 59.4 µM), hits mostly inhibitors; P04062
BCR signal inh: chronic active BCR signaling inhibition; Potency, µM (titrated, usually from 46.1 µM), most hits filed as inhibitors; ABC-DLBCL IkBa-CBG/CBR reporter, luminescence ratio, 4 h; AID 493014; 0.05% of 340,000 active; active means well fitted inhibition curve with a large enough effect in the signal ratio, with a control signal flat, not every such curve was filed as active; inconclusive means small, poorly fitted or top-dose-only effect, or effect the other way, or a change in a side signal; the % refers to the signal ratio
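Concentration-response series (up to 46 uM) were applied to TMD8 dual-reporter cells for 4 h at 37C with doxycycline. Green/red ratio, after filter-overlap correction, defined %Activity; red signal alone was normalised to basal cells and zero luminescence.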
IL-2 act: activators of IL-2; 0.065% of 360,000 active; IL-2 activation reporter assay, cell-based qHTS; stimulated with anti-CD3/CD4/CD28 beads; in transgenic mouse T cells; activation, % (series mostly up to about 46 µM); in the data active means activation above about 50%; inconclusive means mostly about 30% to 49%
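Unstimulated transgenic mouse T cells preincubated 60 min with compound, then stimulated with anti-CD3/anti-CD4-coated beads plus anti-CD28 for 18 h at 37 degrees C. IL-2 response read as EGFP and DsRed fluorescence by plate cytometry.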
Each line names hits and unclear results; the compound was inactive in the other large screens. Unless noted, the call rests on the fitted dose curve; in most records, active means well fitted curve in the direction sought with a large enough effect; inconclusive means small, poorly fitted or top-dose-only effect, or another doubt; inactive means no such curve, though single readings can be large; an effect the other way counts as inactive or inconclusive.

COCCN=c1scc(C)n1/N=C/C1CC2C=CC1C2 (centres undefined)	BCR signal inh inconclusive
COC(=O)c1ccc2nc(-c3ccco3)c(Cc3cccc(F)c3)n2c1	Nrf2 activator 11µM (no result: a7 integrin act, N370S GC, BCR signal inh)
Cc1sc(NC(=O)c2ccccc2F)c(CN2CCCCC2)c1C	none
CN(Cc1c(F)cccc1Cl)C(=O)CNC(=O)c1cccs1	BRCA1 expr act 11µM
COc1ccc(/C=N/Nc2ncccc2[N+](=O)[O-])c(OC)c1	BRCA1 expr act 14.1µM, BCR signal inh inconclusive
CN(C)CC(C(=O)c1ccccc1)c1ccccc1 (centres undefined)	Nrf2 activator inconclusive, BCR signal inh inconclusive
CCN(CC)c1ccc(/C=C(/C#N)c2nc3ccc(C)cc3[nH]2)c(OC(C)C)c1	BCR signal inh inconclusive, IL-2 act 218
Nc1ncc(-c2ccccc2)c(-c2ccc(O)cc2O)n1	N370S GC 14.1µM, BCR signal inh inconclusive
O=C(Cc1cccs1)NCc1cccc(CNC(=O)Cc2cccs2)c1	none
CN1c2ccsc2/C(=N/NC(=O)c2c(F)cccc2F)CS1(=O)=O	none (no result: N370S GC)
O=C(/C=C/Nc1ccccc1O)c1ccco1	Nrf2 activator 11µM, BCR signal inh inconclusive
CC(=NO)c1ccc2c(c1)Cc1cc([N+](=O)[O-])ccc1-2	BRCA1 expr act 5.6µM (no result: N370S GC, BCR signal inh)
CN(/N=C/c1ccccc1O)C(=S)c1ccccc1	none
CCN1C(=NCc2cccc(Cl)c2)N[C@@H](c2cccc(C(F)(F)F)c2)C(C(=O)OC)=C1C	none (no result: Nrf2 activator, a7 integrin act, N370S GC, BCR signal inh, IL-2 act)
CCCCc1nc2cc(C(=O)N3CCCC3)ccc2o1	BRCA1 expr act 8.9µM
COc1ccc(NC(=O)Nc2ccc3[nH]ccc3c2)cc1	BRCA1 expr act 3.2µM (no result: N370S GC, BCR signal inh)
CC1(C)CC(=O)C(=Cc2cn(-c3ccccc3)nc2-c2ccccc2)C(=O)C1	none (no result: N370S GC, BCR signal inh)
CC1(C)OC2CC3C4CCC5=CC(=O)C=C[C@@]5(C)[C@]4(F)C(O)C[C@@]3(C)[C@]2(C(=O)CO)O1 (some centres undefined)	none (no result: BRCA1 expr act, Nrf2 activator, a7 integrin act, BCR signal inh, IL-2 act)
COc1cccc(NC(=O)c2ccccc2F)c1	BRCA1 expr act 7.9µM, BCR signal inh inconclusive
Cc1cc(C(=O)COc2ncnc3sccc23)c(C)n1C1CC1	BRCA1 expr act 8.9µM, BCR signal inh inconclusive
Cc1nn(-c2ccccc2)c(C)c1/C=N/NC(=O)c1cc(-c2cccs2)[nH]n1	BCR signal inh 18µM
COc1ccc(C(CNC(=O)c2ccc(NS(=O)(=O)c3ccc(F)cc3)cc2)N2CCOCC2)cc1 (centres undefined)	N370S GC inconclusive
N#Cc1cc2c(nc1SCc1ccncc1)CCC2	BRCA1 expr act 11µM, BCR signal inh inconclusive
COCCN1CCN(C(=O)c2ccc3oc(CCCc4ccccc4)nc3c2)CC1	BRCA1 expr act 13µM
Nc1cc(C(F)(F)F)ccc1NCCc1ccccn1	Nrf2 activator 13µM
O=C(C[n+]1cc(-c2ccc(F)cc2)n2c1CCC2)c1cccs1	BRCA1 expr act 2µM, BCR signal inh inconclusive
COc1ccc(C(=O)Nc2nc3ccccc3s2)cc1OC	BRCA1 expr act 4.5µM
COc1ccc(-c2cnc(N)nc2-c2ccc(OCc3ccccc3)cc2O)cc1	none
O=C(NCCn1cc(SCC(=O)N2CCOCC2)c2ccccc21)c1ccccc1	none
NC(=O)C1CCN(c2nc(-c3cc4ccccc4o3)cs2)CC1	BRCA1 expr act 11µM (no result: a7 integrin act, N370S GC)
COC(=O)c1ccc2nc(-c3ccc(F)cc3)c(Cc3cccc(F)c3)n2c1	none (no result: a7 integrin act, N370S GC, BCR signal inh)
CCCOC(=O)c1ccc(NC(=O)C2CCCO2)cc1 (centres undefined)	BRCA1 expr act 11µM, BCR signal inh inconclusive
Cc1ccc(N/N=C/c2ccncc2)cc1	BRCA1 expr act 6.3µM, BCR signal inh inconclusive
COc1ccc(C(=O)Nc2cccc(-c3cnc4ccccc4n3)c2)cc1	BRCA1 expr act 4µM, BCR signal inh inconclusive
